The text below walks through data of the supplement of paper PMC10681739.

In experiment [1] the target is T1, ETS1 (UniProt P14921).
T1 sequence: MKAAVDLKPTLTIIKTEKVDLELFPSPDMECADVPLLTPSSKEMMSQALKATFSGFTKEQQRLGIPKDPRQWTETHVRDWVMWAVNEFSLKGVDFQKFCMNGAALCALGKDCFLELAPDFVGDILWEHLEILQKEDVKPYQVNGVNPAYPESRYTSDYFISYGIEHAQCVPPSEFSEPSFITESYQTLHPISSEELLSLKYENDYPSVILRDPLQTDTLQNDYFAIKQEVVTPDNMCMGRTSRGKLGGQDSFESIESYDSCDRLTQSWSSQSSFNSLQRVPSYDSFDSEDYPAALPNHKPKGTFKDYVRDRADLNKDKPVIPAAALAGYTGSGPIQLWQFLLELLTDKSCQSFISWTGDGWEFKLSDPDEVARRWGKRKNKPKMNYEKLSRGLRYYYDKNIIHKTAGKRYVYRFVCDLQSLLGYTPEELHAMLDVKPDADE
The experiment can be described thus: ETS1 binding intensity (PBM fluorescence), ETS1 alone (arbitrary fluorescence units); higher = stronger binding. The settings on record: ETS1 concentration 1 nM; RUNX1 concentration 0 nM.

The target in experiment [2] is RUNX1 (UniProt Q01196). The experiment can be described thus: RUNX1 binding intensity (PBM fluorescence), RUNX1 alone (arbitrary fluorescence units); higher = stronger binding. The settings on record: RUNX1 concentration 2 nM; ETS1 concentration 0 nM. The procedure: (§1)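 Cooperative gcPBM on 36-bp genomic probes with neighbouring ETS1 and RUNX1 sites. Recombinant human RUNX1 (2 nM) was incubated alone or with ETS1 (25 nM) and detected with anti-RUNX1 antibody plus Alexa488 secondary. Values are medians over 4 replicate spots; the RUNX1+ETS1 data were normalised to the RUNX1-only data. The probes sit in constant array flanks that are not printed.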
Chain of RUNX1 (Q01196 whole entry): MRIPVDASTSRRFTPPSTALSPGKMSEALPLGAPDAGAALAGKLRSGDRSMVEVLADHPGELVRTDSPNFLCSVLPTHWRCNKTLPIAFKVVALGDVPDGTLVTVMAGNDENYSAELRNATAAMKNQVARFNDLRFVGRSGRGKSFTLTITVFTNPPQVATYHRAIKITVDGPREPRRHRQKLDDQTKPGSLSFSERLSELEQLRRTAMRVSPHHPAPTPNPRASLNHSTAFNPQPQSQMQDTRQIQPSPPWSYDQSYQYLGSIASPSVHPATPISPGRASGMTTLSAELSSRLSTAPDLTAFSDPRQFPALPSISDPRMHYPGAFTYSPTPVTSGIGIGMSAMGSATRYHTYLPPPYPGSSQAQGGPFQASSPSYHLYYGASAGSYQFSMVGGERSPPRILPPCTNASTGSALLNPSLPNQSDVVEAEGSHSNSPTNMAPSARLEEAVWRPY

Experiment [3] deals with T1, ETS1. The experiment can be described thus: ETS1 binding intensity (PBM fluorescence) in presence of RUNX1, normalised to ETS1-only experiment (arbitrary fluorescence units); higher = stronger binding. Particulars: ETS1 concentration 1 nM; RUNX1 concentration 25 nM.
The target in experiment [4] is RUNX1 (UniProt Q01196). The experiment can be described thus: RUNX1 binding intensity (PBM fluorescence) in presence of ETS1, normalised to RUNX1-only experiment (arbitrary fluorescence units); higher = stronger binding. Particulars: RUNX1 concentration 2 nM; ETS1 concentration 25 nM. The procedure: as §1
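Throughout, for RUNX1 binding intensity (PBM fluorescence) in presence of ETS1, normalised to RUNX1-only experiment: Full-length recombinant human ETS1 or RUNX1 bound to double-stranded 36-bp genomic probes on microarrays, detected by protein-specific primary antibody and Alexa488 secondary, spot fluorescence as median of four replicate spots.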
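Throughout, for RUNX1 binding intensity (PBM fluorescence), RUNX1 alone: Full-length recombinant human RUNX1 bound to double-stranded 36-bp genomic probes on a high-density microarray, scored as Alexa488 fluorescence per spot via anti-RUNX1 antibody, median of four replicate spots.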

For AGAAGGAACTACACAGGAAACCCACTGCCTCGATGG, the ETS1 binding intensity with ETS1 [1] is 2430; with ETS1 [3], 1640. For the same sequence, the RUNX1 binding intensity was 691 in the experiment with RUNX1 [2] and 865 in the experiment with RUNX1 [4].
Take ACATTTCCTTTTGGTATTTAAAGTAACCACACAGAA: the results for the ETS1 binding intensity in the experiment with ETS1 [1] and with ETS1 [3] were 495 and 668, respectively. The RUNX1 binding intensity worked out at 1060 with RUNX1 [2] and 2120 in the experiment with RUNX1 [4].
For AGCGGCTGCACAGGAAGTTGGTTTTCACAAAGGCAA, in that order: 5520, 6650, 658 and 1190.
With TGGCAGCGGGTGCGGAAACCACAGGCCTCCAGGCTT, the values for the ETS1 binding intensity with ETS1 [1] and in the experiment with ETS1 [3] were 701 and 1520, respectively. Moreover, the results for the RUNX1 binding intensity in the experiment with RUNX1 [2] and in the experiment with RUNX1 [4] were 1480 and 2470, respectively.
For TTGTCTGCATCCTGTGCTGTGTGGTAGCTCTGGGTT, in that order: 510, 541, 702 and 1490.
TTACTGCCGGAACTTGGGACCTTTGTAACCACGTCT: the ETS1 binding intensity with ETS1 [1] turned out to be 524; in the experiment with ETS1 [3] it was 586. Further, the RUNX1 binding intensity was determined as 768 with RUNX1 [2] and 875 with RUNX1 [4].
As to TTGGTGACCTCTTCCTGTCCGCTGTGGTGTTGTTAC, the ETS1 binding intensity with ETS1 [1] was 1080; with ETS1 [3], 1240. The RUNX1 binding intensity came to 841 in the experiment with RUNX1 [2] and 2350 with RUNX1 [4].
For TGGAACAATGCTGCTTCCTGTGGGTGTCCCCCGGCC, the ETS1 binding intensity is 1140 in the experiment with ETS1 [1] and 1400 with ETS1 [3]. In addition, the RUNX1 binding intensity in the experiment with RUNX1 [2] was found to be 698; with RUNX1 [4], 1330.
For CTCCGATTGAGAACAGGAAGCCACAGGCCAATACAA, in that order: 2660, 3260, 831 and 931.
Turning to GGGAGGCCCCATCCTGTGTGGCTGTGGCTTTTGCCT, the ETS1 binding intensity with ETS1 [1] is 414; in the experiment with ETS1 [3], 451. Also, the RUNX1 binding intensity with RUNX1 [2] is 653; in the experiment with RUNX1 [4], 1020.
For CCTCTTGCTGCCTCTTCCTGTGGTCTTTTCTCTGTC, in that order: 737, 951, 1840 and 2720.
For GTTGAAATTGAGCTTCCGTTGGTGGTTAACCCTCTG, the ETS1 binding intensity came out at 648 in the experiment with ETS1 [1] and 921 with ETS1 [3]. For the same sequence, the RUNX1 binding intensity was 894 with RUNX1 [2] and 1310 with RUNX1 [4].
In the case of TACAGCCAGGAAATGGGGAGGGTGCTGCGGGCGGCA, the figures for the ETS1 binding intensity in the experiment with ETS1 [1] and with ETS1 [3] were 858 and 1680, respectively. Further, the RUNX1 binding intensity with RUNX1 [2] came to 742; with RUNX1 [4] it was 917.
In the case of CCAGAATGCAGGAAGTGCTGTGGTTTGACTTTGTTT, the ETS1 binding intensity is 3550 in the experiment with ETS1 [1] and 9350 with ETS1 [3]. Further, the RUNX1 binding intensity was determined as 831 in the experiment with RUNX1 [2] and 1970 with RUNX1 [4].
